PubChem BioAssay AID463173 (ICCB-Longwood Screening Facility, Harvard Medical School, 2010)
Screen size: about 52,000 compounds; about 4,300 (8.3%) were called active. Rule as the data show it: active = survival mostly below about 52% (no sharp cut-off); inactive = mostly above about 56%. What follows is part of a selection rich in actives, with near analogues and random picks from the rest.

test system: DeltatarO mutant; assay: growth inhibition of S. aureus wild type versus tarO mutant, primary screen, teichoic acid synthesis inhibitors, RN4220, OD600 (AID 463173); conditions: OD600, 18 h, hits give low values, screened at 18.75 µg/mL (by protocol)

Structure (SMILES)	survival
FC(F)(F)c1nnc2c3ccccc3c(Cl)nn12	95% (inactive)
CCOC(=O)C1=C(CN2CCC(C(=O)OCC)CC2)NC(=O)NC1c1ccc(Cl)cc1 (stereo not given)	111% (inactive)
O=C(CNS(=O)(=O)c1ccc(Br)s1)N1CCN(c2ccc(F)cc2)CC1	27% (active)
COC(=O)c1c(N)n(-c2ccc(OC)c(OC)c2)c2nc3ccccc3nc12	94% (inactive)
CN1/C(=C\C(=O)Nc2cccnc2)c2ccccc2CC1(C)C	65% (inactive)
Cc1[nH]c2ccc(Br)cc2c1CCNC(=O)c1cc2ccccc2oc1=O	32% (active)
Cc1c(C(=O)N2CCOCC2)oc2c1-c1nn(CC(=O)NCc3ccccc3)cc1CC2	79% (inactive)
CCOc1ccc(-c2nnn(CC(=O)NC3CCCCC3)n2)cc1	75% (inactive)
Cc1ccc(C)c(Cn2c(=O)n(CCCC(=O)NCc3ccc4c(c3)OCO4)c(=O)c3sccc32)c1	74% (inactive)
COc1ccc(Cn2c(SC)nc3ccccc32)cc1	97% (inactive)
COCCNc1oc(-c2ccc(OC)cc2)nc1C#N	54% (inactive)
COc1ccc(C(=O)/C=C/c2cn(CC(O)CN3CCCCCC3)c3ccccc23)cc1OC (stereo not given)	80% (inactive)
Cc1ccc2oc(-c3cc(NC(=O)c4oc5ccccc5c4C)ccc3Cl)nc2c1	62% (inactive)
COCCOC(=O)C1=C(C)N=C2SCCC(=O)N2C1c1ccc(OCc2ccccc2)c(OC)c1 (stereo not given)	58% (inactive)
COc1ccc(C)cc1NC(=O)CCNS(=O)(=O)c1cccc2nonc12	43% (active)
CCCN1C(=O)C(Cc2nc3ccccc3c(=O)n2CC)c2cc(Br)ccc21 (stereo not given)	34% (active)
CCCCOc1ccc(C2C(=O)N(C3CCCCC3)CC(=O)N2C2CCCCC2)cc1 (stereo not given)	94% (inactive)
COc1ccc(NC(=O)c2oc3ccccc3c2NC(=O)C2CCCCC2)c(OC)c1	74% (inactive)
CC(=O)N1CCc2cc(S(=O)(=O)NC(CC(C)C)C(=O)NCCc3ccccc3)ccc21 (stereo not given)	78% (inactive)
Cc1ccc(CNC(=O)c2sc3nc(-c4ccccc4)cn3c2C)cc1	123% (inactive)
Cc1ccc(-c2cc(C(=O)NCc3cnn(C)c3C)c3cc(Br)ccc3n2)cc1	36% (active)
CC(C)OC(=O)CSc1nnc(-c2ccc(O)cc2)o1	72% (inactive)
Cc1ccc(C)c(N2CCN(S(=O)(=O)c3ccc4c(c3)n(C)c(=O)c(=O)n4C)CC2)c1	76% (inactive)

Structure (SMILES)	survival
COc1ccc2c(c1)-c1nc(NC(=O)c3ccc(C)cc3)sc1CC2	5% (active)
CCOc1ccccc1NC(=O)c1c(NCc2ccc(C)o2)sc2c1CCCCC2	95% (inactive)
CCC(Cn1nnc2ccccc2c1=O)NC(=O)Nc1cc(Cl)ccc1OC (stereo not given)	71% (inactive)
COc1cccc(-c2cc(C(=O)NCc3ccccc3)no2)c1	45% (active)
Cc1cc(C)n(-c2nc3ccccc3nc2Nc2cccc(C)c2C)n1	21% (active)
O=C(c1ccccc1Br)N(Cc1ccco1)Cc1ccco1	45% (active)
COc1ccc(CCNC(=O)CCCCn2c(=O)c3ccccc3n(Cc3cc(C)ccc3C)c2=O)cc1OC	108% (inactive)
CCOc1cc(CNCCSc2nnnn2-c2ccccc2)ccc1OC	60% (inactive)
COc1cccc(CSc2nc(-c3ccccc3OC)nc3c2Cc2c(CO)cnc(C)c2O3)c1	57% (inactive)
O=C(Cn1c(-c2cccs2)cc2cc(Cl)ccc21)N1CCN(c2ccccc2)CC1	78% (inactive)
CC(NC(=O)C1CCN(C(=O)c2ccc(-n3ccc4ccccc43)s2)CC1)c1ccccc1 (stereo not given)	79% (inactive)
Cc1ccc(NCc2nnc(SCC(=O)N(Cc3ccccc3)C(C)(C)C)o2)c(C)c1	94% (inactive)
CCc1nonc1NC(=O)c1oc2cc(C)c(C)cc2c1C	102% (inactive)
COc1ccc(Cl)cc1NC(=O)CSc1nc(-c2ccco2)cc(C(F)(F)F)n1	31% (active)
CCCSCCCNC(=O)c1cc2n(n1)CCCN(Cc1ccc(C)cc1)C2=O	89% (inactive)
COc1ccc(C(=O)N(Cc2ccc(C(C)C)cc2)C2CCS(=O)(=O)C2)cc1 (stereo not given)	62% (inactive)
Cc1ccc(-c2nnn(CCC(=O)NC(C)(C)C)n2)cc1	91% (inactive)
CCOC(=O)c1scc(-c2ccc(C)cc2)c1S(=O)(=O)Nc1cc(Cl)ccc1OC	-5% (active)
CCOc1ccc(-n2c(SCC(=O)Nc3ccc(CC)cc3)nc3c(oc4ccccc43)c2=O)cc1	71% (inactive)
Cc1cc(NC(=O)CSc2nc3c([nH]c4ccccc43)c(=O)n2-c2cccc(Cl)c2)no1	73% (inactive)
O=C(Cn1c(=O)n(CCCS(=O)(=O)C2CCCCC2)c(=O)c2ccccc21)Nc1ccccc1C(F)(F)F	91% (inactive)
O=C(Nc1cc2c(cc1C(=O)c1ccc(Br)cc1)OCCO2)c1ccc(Cl)cc1	102% (inactive)
COc1ccccc1-c1cc2nc(C)c(CCC(=O)NCCc3ccc(SC)cc3)c(C)n2n1	81% (inactive)

Structure (SMILES)	survival
COc1cc(OC)c(NC(=O)C2CCCN(c3ncnc4c3nc3n4CCCCC3)C2)cc1Cl (stereo not given)	122% (inactive)
Cc1ccccc1C(=O)N(Cc1nc(-c2ccc(Cl)cc2)no1)C(C)C	78% (inactive)
COc1ccc(C(=O)Nc2ccc(N3CCN(c4ccccc4)CC3)c(C(=O)O)c2)cc1	94% (inactive)
COc1ccc(-c2cc(C(=O)Oc3ccc(C)cc3)c3cc(C)ccc3n2)cc1	22% (active)
COc1ccc(CCn2c3c(c(=O)[nH]c2=O)C(NC(=O)c2ccc(C(C)(C)C)cc2)(C(F)(F)F)C(=O)N3)cc1OC (stereo not given)	91% (inactive)
O=C(Cc1ccc(Cl)cc1)Nc1ccc2nn(-c3ccccc3)nc2c1	81% (inactive)
CC(C(=O)Nc1ccccc1C(F)(F)F)n1nc(-c2ccccc2)c2c(c1=O)CCCC2 (stereo not given)	30% (active)
CCN(C(=O)c1c(C)oc2ncnc(N3CCCCC3)c12)c1cc(C)ccc1C	95% (inactive)
CCCN(C(=O)c1cc2c(=O)oc3ccccc3c2s1)c1cccc(Cl)c1	47% (inactive)
Cc1ccc(CNC(=O)CN(c2ccc(C)cc2)S(=O)(=O)c2c(C)nn(C)c2C)cc1	73% (inactive)
Cc1nc2c(Cl)cc(Cl)cc2[nH]1	88% (inactive)
CCCCNC(=O)c1ccc2c(c1)NC(=O)C(CS(=O)(=O)Cc1ccc(F)cc1Cl)N2 (stereo not given)	74% (inactive)
CCOc1ccccc1CNC(=O)c1cccn1-c1nnc(N2CCCCC2)s1	131% (inactive)
N#C/C(=C\c1ccc(-c2ccc(Cl)c(C(=O)O)c2)o1)c1nc2ccccc2[nH]1	55% (active)
CCOC(=O)c1cc(NC(=O)c2ccc(Cl)cc2)c(=O)n2c1oc1ccccc12	34% (active)
CCOc1ccc(Nc2c(S(=O)(=O)c3ccc(C)cc3)cnc3ccccc23)cc1	43% (active)
Cc1cc2oc(C(=O)N(Cc3ccc(Cl)cc3)Cc3ccco3)c(C)c2cc1Cl	64% (inactive)
COc1ccccc1-c1nc2c3c(-c4ccccc4)c(-c4ccccc4)oc3ncn2n1	70% (inactive)
O=C(c1ccccc1Cl)n1nc(-c2cccnc2)nc1NCc1ccc(F)cc1	55% (inactive)
Cc1ccc(Nc2c(-c3ccc(C)s3)nc3ncccn23)cc1	9% (active)
CCOC(=O)c1cc(-c2ccccc2)n(CCC(=O)NCCc2cccc(C)c2)c1C	58% (inactive)
CCOC(=O)c1ccc(NC(=O)CCn2c(=O)c3cccn3c3ccccc32)cc1	91% (inactive)
Cc1ccc(-n2ncc3c(NCC(C)C)ncnc32)c(C)c1	37% (active)

Structure (SMILES)	survival
COc1ccccc1CNC(=O)Nc1ccc2c(c1)N(C)C(=O)c1ccccc1S2	70% (inactive)
O=C(Nc1ccc2c(c1)CCC2)C1CCN(c2ccc(S(=O)(=O)N3CCCC3)cc2)CC1	103% (inactive)
COc1ccc(CCNC(=O)c2nc(SCc3ccccc3F)ncc2Cl)cc1OC	64% (inactive)
O=c1ccc2cc(S(=O)(=O)NCc3ccc(Cl)cc3)ccc2[nH]1	91% (inactive)
Cc1cccc(NC(=O)c2ccc(F)c(S(=O)(=O)N3CCC4(CC3)OCCO4)c2)c1	72% (inactive)
Cc1cc(C)nc(-n2nc(C)c3c2N(C)C(=O)CC3c2ccc(Cl)cc2)n1 (stereo not given)	73% (inactive)
O=C1N(Cc2ccccc2)c2ccccc2C1(O)c1c[nH]c2ccccc12 (stereo not given)	55% (inactive)
CCCn1c(COc2cccc(C)c2)nc2ccccc21	12% (active)
CC(C)c1nnc(NC(=O)c2nc(S(=O)(=O)Cc3ccccc3)ncc2Cl)s1	46% (inactive)
Clc1cccc(-n2ncc3c(NCCc4ccccc4)ncnc32)c1	94% (inactive)
CC(C)c1ccc(NS(=O)(=O)c2ccc3[nH]cc(C(=O)NCC4CCCO4)c(=O)c3c2)cc1 (stereo not given)	81% (inactive)
COc1cccc(CN(CCO)Cc2ccccc2)c1OC	91% (inactive)
COc1ccc(OC)c(NC(=O)c2cc3c(=O)n4cccc(C)c4nc3n2C)c1	65% (inactive)
CCN(CC)CCNC(=O)Cn1nc(C)c2c(C)n(-c3ccccc3)nc2c1=O	70% (inactive)
CCOC(=O)c1[nH]c2ccccc2c1NC(=O)c1cc(OCC)c(OCC)c(OCC)c1	97% (inactive)
Cc1cc2nc(-c3cccc(NC(=O)COc4ccc(Cl)c(C)c4)c3)oc2cc1C	64% (inactive)
CCC(CC)C(=O)Nc1nnc(C(C)(C)C)s1	95% (inactive)
CCCCSCCCNC(=O)CN1C(=O)COc2ccc(S(=O)(=O)N3CCCC3)cc21	66% (inactive)
CCc1cc(CC)c(/C=N/NC(N)=O)c(CC)c1/C=N/NC(N)=O	94% (inactive)
CCOc1ccc(-c2noc(CSc3nnc(Cc4ccccc4)n3-c3cccc(C)c3)n2)cc1	66% (inactive)
COc1cccc(NS(=O)(=O)c2ccc3c(c2)[C@H]2C=CC[C@H]2[C@@H](c2ccccc2Cl)N3)c1	163% (inactive)
